Data reported in paper PMC12136788.
Positions count from the first letter of the chain named. Over roughly 24,000 sequences, “enrichment r” has its median near 0.99; the highest 2% begin near 3.7. This excerpt belongs to a sample that is enriched for the highest values.

T1: UNK ZnF1-3 (human, UniProt Q9C0B0 31-174)
T1 sequence: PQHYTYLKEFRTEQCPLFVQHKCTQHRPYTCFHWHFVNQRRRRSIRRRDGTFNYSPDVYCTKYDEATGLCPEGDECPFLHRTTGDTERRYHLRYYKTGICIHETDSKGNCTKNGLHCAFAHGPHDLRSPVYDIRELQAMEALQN

B1: chr6:74304526:74304527:-_ENSG00000119899_ENST00000355773|hu_hu|motif|central (ssRNA)
RNA: GGGAGUUCUACAGUCCGACGAUCUAAUUAAGCAAAGGUAUCAGGAGGUCUGUUUCAGCUCAUUCCCUUUAGUAUGGCCCGGAAAAAUCAACAGAACUGUCCUACUUCAUGUUGCCCGACUAGCAGGCAGGUAUGUGAACCUAACAACAGAGGAUUGAGCAUCA
B2: 6859137_6859426_438_3pUTR_ENSG00000089693_ENST00000435120|human|control|control (ssRNA)
RNA: GGGAGUUCUACAGUCCGACGAUCGUCUGAAUCCCGAACAGUCCUCCGUGUCUCCCGGAUCCCGCCUGGUGCCGAGCGCAUCUCUGAUGUCUCUUGGUAGACCUUGGGGGCACCAUCACCCGUAUUGGAGUAGGAGAUGACAGUCAACAGAGGAUUGAGCAUCA
B3: chr18:35731670:35731671:+_ENSMUSG00000037236_ENSMUST00000166793|perfect_dup|motif|central (ssRNA)
RNA: GGGAGUUCUACAGUCCGACGAUCUGACCCUGUGAAUCCCUACCGAGAGAUGACUGCUGGAAUGACUUGGACAUUGUAGAACGGUCUCUUGUCUAUUUUAUAGAUCAAAAAAAAAAAAAAAAGUUUUAAAAGAUGGCCAAAAAGCAACAGAGGAUUGAGCAUCA
B4: chr1:39494564:39494565:+_ENSG00000168653_ENST00000372967|hu_hu|hu_hu_hu_mus_True|28_78 (ssRNA)
RNA: GGGAGUUCUACAGUCCGACGAUCAUGCAUUCGCCUCAUCGUUUUGUACCGAAGCAAACACUCUACGAAGUCAUCGAACUCUAUCUUGCACUCCUUUUUCGCCCGGGUAUAACCGAUCCCGUGUGCACACUCUAUCCACUCUUUCAACAGAGGAUUGAGCAUCA
B5: chr7:44244176:44244177:+_ENSG00000106636_ENST00000223369|hu_mus|hu_hu_hu_mus_False|48_48 (ssRNA)
RNA: GGGAGUUCUACAGUCCGACGAUCACUGUCGCUCCGGACGUAGACAUGGCAAAGAUACUCUUGUUCUUUGACAGAAGCUCUGCUGCCUUUCGAUGAGCGUUCCACAAUCAGUUGACUUGUAAAGGUCAUGAAUUCCUGCACACUCAACAGAGGAUUGAGCAUCA
B6: chr2:157388114:157388115:+_ENSMUSG00000067786_ENSMUST00000109526|mus_mus|motif|central (ssRNA)
RNA: GGGAGUUCUACAGUCCGACGAUCUUGGUGGAGGUGGUCCCUGUCUCCAGGAGCUUACAAUCUAGCUGGGGAGACACGGCGGAUGCACACUUAAACCAGUACAAUUAGCGACUACCACAAUAUUGACCACAACUGCUGCGUGAGCAACAGAGGAUUGAGCAUCA
B7: 158551514_158564203_814_3pUTR_ENSG00000122335_ENST00000367104|human|control|control (ssRNA)
RNA: GGGAGUUCUACAGUCCGACGAUCCACCCUUCUGAGCAGCUAGACUCUGACUGCUUUCACUAAGAGCCAAAGAUGUAAAAUACUGGAUACACUCAUCUAGCUCUGUUUGAGGUAAGGAAGCCAGCAACUGUCUGAGCUCUUCUUCAACAGAGGAUUGAGCAUCA
B8: 13689013_13692640_988_3pUTR_ENSMUSG00000022684_ENSMUST00000023365|mouse|control|control (ssRNA)
RNA: GGGAGUUCUACAGUCCGACGAUCCACUCCCAGGGCUCUCACACGCUCCAGCUCCGUGAGGAUGACCCUUCUGUGGCUACUGUUCUCUAUGGUAUAAGGUGCCCUGGAAAACUCUUCUUCUGUCAAAGUUAAAAGCAACCUUCCCAACAGAGGAUUGAGCAUCA
B9: chr2:120842339:120842340:+_ENSMUSG00000023572_ENSMUST00000060455|mus_mus|motif|central (ssRNA)
RNA: GGGAGUUCUACAGUCCGACGAUCCUUAAGGACAGAGGCUGCCUUUCUAUCGAGCAAACACCCUGUCAAAGCUCCACUUCGGAAAGCAGACGUUAAAAAAACUUAAAAAAUAAAUAGGUAAAGCAGACACUGGAUCGUGGGUGUCAACAGAGGAUUGAGCAUCA
B10: chr2:120842339:120842340:+_ENSMUSG00000023572_ENSMUST00000060455|mus_mus|FALSE|FALSE (ssRNA)
RNA: B9 RNA with G80U, G81A
B11: chr1:185089287:185089288:-_ENSG00000121486_ENST00000367506|hu_hu|FALSE|FALSE (ssRNA)
RNA: GGGAGUUCUACAGUCCGACGAUCUGACUGGACAUGGCUUUCUGACUGUCCUCCAGUGUAGGUGGGGGUGCUGUACUUUAAAAGGAUAGAUUUAAACUGCAUCAGAGGUGCAUCUGUGCGUACACCCAUUGGGUCAAAAUGAGUCAACAGAGGAUUGAGCAUCA
B12: 104620154_104620274_4085_CDS_ENSMUSG00000074994_ENSMUST00000117237|mouse|control|control (ssRNA)
RNA: GGGAGUUCUACAGUCCGACGAUCACCUCCACUUUCAAUAUUUUCCUCAUCUGUAAAACCUUCUAUUGCAACUGUGUCCUGUCCUUUUGCCAACUGGUCUGAAGGAAGACUAUCAAGUUCGAUGGCUGUGGGGGAUUCUGUGGACAACAGAGGAUUGAGCAUCA
B13: chr18:35731670:35731671:+_ENSMUSG00000037236_ENSMUST00000166793|perfect_dup|motif|central (ssRNA)
RNA: GGGAGUUCUACAGUCCGACGAUCUGACCCUGUGAGUCCCUACUGAGAGAUGACUGCUGGAAUGACUUGGACAUUGUAGAACGGGCUCUUGUCUAUUUUAUAGAUUAAAAAAAAAAAUUUUUUUAAAGACGGCCAAAAAGAAAGCAACAGAGGAUUGAGCAUCA
B14: chr16:20683585:20683586:+_ENSMUSG00000045983_ENSMUST00000044783|mus_mus|motif|central (ssRNA)
RNA: GGGAGUUCUACAGUCCGACGAUCUAUUGCUUCUGUUAACAUCUUCAACUUGAAUAACUCUCCAAUAAACUUGAUAUUCCCGGAAGAGCGCCGCCUAGCUAUGUCCCGGGCUUCUUCUAGCUCUUCUUUCAGGCGUCCCCGUUCCAACAGAGGAUUGAGCAUCA

These binders were tested against T1, UNK ZnF1-3 (assay: nsRBNS (natural sequence RNA bind-n-seq); RBNS binding buffer (assumed for nsRBNS): 25 mM Tris pH 7.5, 150 mM KCl, 3 mM MgCl2, 0.01% Triton X-100, 500 ug/ml BSA, 20 U/ml SUPERase-In, 4 C; UNK is unkempt and MSI1 is Musashi-1; names of the RNAs are library labels; protein concentration not given here; high values mean tight binding).

| Binder | binding signal |
| --- | --- |
| B1 | 0.917 enrichment R |
| B2 | 0.67 enrichment R |
| B3 | 3.64 enrichment R |
| B4 | 0.645 enrichment R |
| B5 | 0.634 enrichment R |
| B6 | 1.28 enrichment R |
| B7 | 0.91 enrichment R |
| B8 | 0.702 enrichment R |
| B9 | 3.71 enrichment R |
| B10 | 5.28 enrichment R |
| B11 | 0.951 enrichment R |
| B12 | 0.848 enrichment R |
| B13 | 3.64 enrichment R |
| B14 | 0.438 enrichment R |
